HSF1 activator – HSF-1 activators, primary screen, NIH3T3-HGL cells, MG132 stress, luminescence, single point; NIH3T3-HGL HSF-1 luciferase reporter, 8 h; 100% = twice DMSO control signal; activation, % at 9 µM; 300,000 tested, 1.7% active; AID 504408, 2011;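 active = mean replicate activation of at least 50% with a set share of replicates each reaching 50%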;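 note: 0% = median of the neutral control wells and 100% = twice that signal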
TWEAK-Fn14 inh – inhibitors of TWEAK-Fn14 signaling, primary screen, luciferase reporter cells, uHTS; TWEAK-stimulated Fn14 reporter cells, luciferase luminescence, 8 h; inhibition, % at 10 µM; 360,000 tested, 2% active; AID 1159606, 2016; in the data active = inhibition above about 50%
HSF1 inhib – HSF1 inhibitors in luciferase reporter cells, primary screen, cell-based, NIH3T3, luminescence. NIH3T3-HGL HSE-luciferase, MG132-induced, luminescence 8 h; active compounds read low. activity change, negative = inhibition, % at 7.5 µM (by protocol). 300,000 tested, 0.77% active. AID 2098, 2009;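 active = more than half of replicate wells show activity change below -50%, luminescence cut by over half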;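 note: luciferase reports HSF-1 transcriptional activity via heat shock element; 0% = median of DMSO wells and -100% = zero luminescence signal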
TROY signal inh – inhibitors of TROY-driven NF-kB signaling, primary screen, Q293 LMP1-TROYcd cells, NF-kB luciferase, uHTS | inhibition, % at 10 µM | Q293 LMP1-TROYcd NF-kB luciferase reporter, 4 h | 360,000 tested, 0.98% active;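 active = compounds whose plate-normalised and pattern-corrected inhibition of the luciferase reporter signal at the single screening dose is 50% or more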
LMP1 NFkB inh – EBV LMP1-driven NF-kappaB luciferase reporter inhibitors, primary screen, cell-based, luminescence, single point. LMP1-induced NF-kappaB luciferase reporter cells. inhibition, % at 12.5 µM. 350,000 tested, 0.69% active. AID 504558, 2011; in the data active = inhibition above about 41%;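 note: 0% = neutral control wells and 100% = reference inhibitor control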
HSP90 refold inh – HSP90 inhibitors, primary screen, cell lysate, luminescence | Heat shock protein HSP 90 (rabbit reticulocyte lysate; luciferase refolding) | Rabbit reticulocyte lysate, luciferase refolding luminescence, 3 h | inhibition, % at 5.6 µM | 290,000 tested, 0.91% active | AID 1789, 2009;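 active = inhibition above the screen-wide mean plus 3 SD, computed separately per campaign, cut at about 16% in these data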;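 note: 0% = DMSO wells and 100% = 60 µM geldanamycin wells; inhibitors lower the luminescence because luciferase stays unfolded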
HSP90 inh confirm – HSP90 inhibitors, confirmation, cell lysate, luminescence | AID 1846, 2009 | rabbit reticulocyte lysate, luciferase refolding luminescence, 3 h | 2,300 tested, 64% active | shares compounds with HSP90 refold inh | inhibition, % at 5.9 µM; in the data active = inhibition above about 18%;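 note: 0% = vehicle wells and 100% = reference inhibitor wells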
luciferase ctr – firefly luciferase inhibitors, HSP90 counter-screen, confirmation, artefact control for HSP90 inhibitor project, biochemical, luminescence, triplicate; inhibition, % at 5.9 µM; shares compounds with HSP90 refold inh; 2,300 tested, 48% active; purified native firefly luciferase; AID 1847, 2009;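 active = inhibition above the mean inhibition of all tested sample wells plus 3 SD, cut at about 10% in these data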;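 note: 0% = DMSO with luciferase and 100% = wells lacking luciferase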
Target sequence (P08659 whole entry, looked up): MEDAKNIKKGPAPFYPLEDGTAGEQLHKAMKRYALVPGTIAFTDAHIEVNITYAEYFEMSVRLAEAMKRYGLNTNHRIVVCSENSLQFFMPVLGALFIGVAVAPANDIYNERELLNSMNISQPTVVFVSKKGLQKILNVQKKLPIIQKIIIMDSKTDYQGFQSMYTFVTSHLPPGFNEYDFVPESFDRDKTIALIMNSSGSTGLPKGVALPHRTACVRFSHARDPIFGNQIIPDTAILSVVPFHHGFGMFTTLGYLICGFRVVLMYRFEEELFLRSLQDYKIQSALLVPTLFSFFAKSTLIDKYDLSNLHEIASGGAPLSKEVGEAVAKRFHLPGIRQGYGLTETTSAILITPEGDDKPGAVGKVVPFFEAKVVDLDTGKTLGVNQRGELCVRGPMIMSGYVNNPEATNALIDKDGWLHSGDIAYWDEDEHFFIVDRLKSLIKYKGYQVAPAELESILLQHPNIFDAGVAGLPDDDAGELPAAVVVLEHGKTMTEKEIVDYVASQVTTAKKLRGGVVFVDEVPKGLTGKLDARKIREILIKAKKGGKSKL
Numbers without * were called inactive; · = not tested or not shown. Most compounds without a hit are left out; they make up all but 4.7% or so of the library.

SMILES | HSF1 activator | TWEAK-Fn14 inh | HSF1 inhib | TROY signal inh | LMP1 NFkB inh | HSP90 refold inh | HSP90 inh confirm | luciferase ctr
CC(C)n1nnnc1C1c2ccccc2C(=O)N1Cc1ccco1 (stereo not given) | · | 30 | · | 11 | · | · | · | ·
O=C(Sc1cccc2cccnc12)c1ccc(F)cc1 | · | · | · | · | · | 5 | · | ·
COc1cccc2cc(-c3csc(NC(=O)CCC(=O)NCCCN4CCC(C)CC4)n3)c(=O)oc12 | 41 | 59* | 28 | 21 | 26 | 27* | 2 | -15
S=C(Nc1ccc(Cl)c(Cl)c1)NC1CCN(Cc2ccccc2)CC1 | 5 | 32 | 3 | 37 | 12 | 1 | · | ·
Nc1ncnc(N)c1NC(=O)c1ccc(OCc2ccccc2)cc1 | · | 9 | · | -12 | 3 | · | · | ·
Cc1c(NC(=O)c2ccc(NC(=O)C3CC3)cc2)cccc1C(=O)O | -18 | 18 | -3 | 11 | 6 | 24* | 20* | -16
Oc1ccccc1-c1cc(-c2ccc3c(c2)OCCO3)n[nH]1 | 37 | 71* | 13 | 58* | -12 | 21* | 38* | 35*
COc1ccc(C)cc1NC(=O)NNC(=O)C(C)Oc1ccc(F)cc1Cl (stereo not given) | -3 | 4 | 9 | 4 | 7 | 20* | 3 | -2
Cc1cccc(NC(=O)c2nc[nH]c2C(=O)N[C@H](C)CO)c1 | · | 10 | · | -4 | 4 | · | · | ·
CC1(C)CCc2cc(-c3ccnc(=S)[nH]3)ccc2O1 | -43 | 62* | -42 | 50 | -25 | 18* | 9 | -17
Cc1cccc(C)c1-n1nnnc1C1(C)CCC(=O)N1CCc1ccc(O)cc1 (stereo not given) | · | 3 | · | -20 | · | · | · | ·
Cn1c2ccccc2c(=O)c2ccc(C#CC3(N)CCCCC3)cc21 | -41 | 34 | -43 | 62* | 1 | 34* | 30* | 9
CC(=O)Nc1cc(-c2ccccc2)cn2c(-c3cccc(C(C)=O)c3)cnc12 | · | 28 | · | 12 | · | · | · | ·
O=C(CN1C(=O)c2ccccc2S1(=O)=O)c1ccc2c(c1)OCCCO2 | -90 | 102* | -88* | 81* | 86* | 80* | 82* | -19
CC(=O)c1sc(NC(=O)C(C)(C)C)nc1C | 4 | 21 | -2 | -8 | -5 | 3 | · | ·
CC1=CC2=NC(=O)/C(=C\c3cccn3CCOc3cc(C)ccc3C)C(=N)N2O1 | -7 | 13 | -3 | 15 | 0 | 53* | -2 | -8
CCOC(=O)c1sc(NC(=O)c2ccc(C)o2)nc1C | 34 | 9 | 11 | -26 | -24 | 45* | 44* | -14
CN(Cc1ccccc1)C(=O)Cn1nnc(-c2ccccc2)c1COc1ccc2ccccc2c1 | · | 23 | · | 20 | · | · | · | ·
CCCCNC(=O)C1c2ccccc2OCC(=O)N1Cc1ccccc1 (stereo not given) | · | 24 | · | 2 | · | · | · | ·
C[C@H](CO)N1C[C@H](C)[C@@H](CN(C)S(=O)(=O)c2ccccc2)OCc2cnnn2CCCC1=O | · | 9 | · | -9 | 2 | · | · | ·
COc1ccc(CCC(=O)OCC(=O)c2c(N)n(CC(C)C)c(=O)n(C)c2=O)cc1 | -13 | 1 | -8 | 35 | 9 | 18* | 6 | 3
O=C1CN(C(=O)CNCc2ccc(Cl)cc2)c2ccccc2N1 | 4 | -1 | 9 | 4 | -1 | 25* | -13 | -11
CCc1nc2c(OCc3cccc(Cl)c3)cccn2c1N(C)C(=O)C1CC1 | · | -13 | · | -4 | · | · | · | ·
COc1ccc(C(c2nnnn2CCc2ccccc2)N2CCN(C3CCCC3)CC2)cc1 (stereo not given) | -13 | 4 | -4 | -2 | -22 | 0 | · | ·
O=C(N/N=C/c1ccccc1[N+](=O)[O-])c1ccc2c(c1)OCCO2 | 26 | 22 | 14 | -16 | 37 | 22* | 58* | 36*
SMILES | HSF1 activator | TWEAK-Fn14 inh | HSF1 inhib | TROY signal inh | LMP1 NFkB inh | HSP90 refold inh | HSP90 inh confirm | luciferase ctr
O=C(CN1C(=O)c2ccccc2S1(=O)=O)c1ccc(Cl)cc1Cl | -74 | 105* | -68* | 87* | 79* | 89* | 91* | 29*
O=C(c1cccs1)N1CCN(c2cccc(Cl)c2)CC1 | 14 | 9 | 2 | -10 | 5 | -5 | · | ·
Cc1ccc(-c2nnc(-c3ccc4c(c3)OCO4)o2)cc1 | 47 | 15 | 13 | -43 | -10 | -7 | · | ·
COc1cccc(CNC(=O)C2=C(C)C(=O)OC23CCC(C)CC3)c1 (stereo not given) | -4 | -14 | -4 | 20 | 9 | 35* | -2 | -4
O=[N+]([O-])c1ccccc1NCCNc1ncc(C(F)(F)F)cc1Cl | 45 | -19 | 44 | -41 | -6 | 0 | · | ·
Clc1ccc(-n2ncc3c(NCCN4CCOCC4)ncnc32)cc1 | -58 | 83* | -54* | 67* | 20 | 44* | 50* | 42*
Cc1cn([C@H]2C[C@H](O)[C@@H](CNCc3cccc(OC4CCCC4)c3)O2)c(=O)[nH]c1=O | · | -22 | · | -7 | -8 | · | · | ·
CC(C)c1nc(Cl)c(C#N)c2c1CCC2 | -8 | 21 | -9 | 0 | 6 | 2 | · | ·
CCC(C)c1ccc(OCc2ccc(C(=O)O)o2)cc1 (stereo not given) | -61 | 3 | -53* | -97 | 6 | 94* | 92* | 82*
Cc1nnc(SCc2cc([N+](=O)[O-])cc3c2OCOC3)n(N)c1=O | 9 | 1 | -4 | 8 | -4 | 4 | · | ·
CCOC(=O)c1sc(NC(=O)c2ccc(OC)cc2)nc1C | 1 | -10 | 11 | -35 | -10 | 18* | 28* | -6
Cc1onc(-c2cccc(Cl)c2Cl)c1C(=O)O/N=C(\N)c1ccc([N+](=O)[O-])o1 | 25 | -35 | 9 | -8 | -10 | 33* | -4 | -7
CC(=O)NC1=NN(c2ccccc2)C(=O)C1 | -7 | 2 | 9 | 11 | -8 | 18* | -7 | -11
Cc1cc(NC(=O)c2ccc3nccnc3c2)ccc1Br | · | 21 | · | -2 | -29 | · | · | ·
Cc1cc(C)n2nc(C(=O)N/N=C/c3ccc(Cl)cc3)nc2n1 | -12 | -14 | -9 | -4 | -5 | -4 | · | ·
C[C@H]1CN([C@@H](C)CO)C(=O)CCCn2nncc2CO[C@@H]1CN(C)Cc1ccncc1 | · | -3 | · | -2 | 2 | · | · | ·
Cc1nn(C(C)(C)C)c(C)c1/C=N/OC(=O)Nc1ccc(Cl)cc1 | -92 | 103* | -92* | 82* | 74* | 86* | 86* | 87*
